# Screens: PubChem BioAssay, several laboratories
# hgDAF12 agonist – H. glycines DAF-12 receptor agonists, primary screen, cell-based, luminescence, HEK293, GAL4 fusion, UAS-luciferase; activation, % at 6.8 µM; 1.8% of 370,000 active; HEK293 GAL4-hgDAF12 UAS-luciferase reporter, agonist luminescence; normalized to butyrate control; Nuclear hormone receptor DAF-12 (Heterodera glycines), GAL4 fusion;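 active = activation above a cutoff set at the mean of all screened compounds plus 3 SD, cut at about 10% in these data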;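 also: 0% = DMSO wells and 100% = sodium butyrate wells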
# DAX1 inh-1 – DAX1 (NR0B1) inhibitors on StAR promoter, primary screen, cell-based, luminescence, SF-1 (NR5A1), full-length DAX-1. HEK293T StAR-luciferase reporter, SF-1/DAX-1 repression relief. inhibition, % at 6.8 µM. 1.1% of 370,000 active. AID 652010, 2013;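 active = inhibition above the mean over all tested compounds plus 3 SD, cut at about 3.6% in these data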;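 also: 0% = DAX-1 cells with DMSO and 100% = cells lacking DAX-1 with DMSO; higher inhibition means more luminescence from relief of DAX-1 repression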
# hcDAF-12 act – H. contortus DAF-12 nuclear receptor activators, primary screen, cell-based, luminescence, HEK293, lit1-tk-luc reporter. HEK293 hcDAF-12 lit1-tk-luc reporter; 0% DMSO, 100% Δ7-dafachronic acid. activation, % at 6.8 µM. 1.4% of 370,000 active;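 active = activation above the mean of all tested compounds plus 3 SD, cut at about 5.5% in these data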;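 also: 100% = response to 3 µM Δ7-dafachronic acid high control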
# Rev-erbA mod – modulators of Rev-erb alpha DNA binding, primary screen, biochemical, FITC-DNA, fluorescence polarization, uHTS | Nuclear receptor subfamily 1 group D member 1 (Homo sapiens), P20393 | Rev-erbα–FITC-DNA binding, 90 min | activity, % at 10 µM | 0.79% of 370,000 active | AID 1259318, 2017;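 active = activity above about 14%, limit read from the data; passing the limit was not always enough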;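 also: 0% = DMSO wells with 35 nM protein and 100% = DMSO wells with 750 nM protein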
# Target sequence (P20393 whole entry, looked up): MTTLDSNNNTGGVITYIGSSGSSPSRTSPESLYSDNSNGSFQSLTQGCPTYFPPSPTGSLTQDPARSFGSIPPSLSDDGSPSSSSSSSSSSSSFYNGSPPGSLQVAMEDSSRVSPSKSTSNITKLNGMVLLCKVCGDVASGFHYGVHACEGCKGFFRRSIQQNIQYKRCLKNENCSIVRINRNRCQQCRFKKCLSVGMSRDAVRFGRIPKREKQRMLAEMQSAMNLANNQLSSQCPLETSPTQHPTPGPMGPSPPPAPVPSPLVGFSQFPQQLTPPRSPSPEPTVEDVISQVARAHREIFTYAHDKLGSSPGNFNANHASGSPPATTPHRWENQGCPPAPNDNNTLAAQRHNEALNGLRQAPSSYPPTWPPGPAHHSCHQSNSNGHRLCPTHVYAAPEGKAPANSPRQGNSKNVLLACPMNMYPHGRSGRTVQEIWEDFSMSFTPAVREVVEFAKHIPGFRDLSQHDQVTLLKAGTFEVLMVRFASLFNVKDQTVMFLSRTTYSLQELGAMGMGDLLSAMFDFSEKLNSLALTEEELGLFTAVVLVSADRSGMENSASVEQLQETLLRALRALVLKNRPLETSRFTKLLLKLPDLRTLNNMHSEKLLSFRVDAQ
# DAX1 inh-2 – DAX1 (NR0B1) inhibitors, primary screen, cell-based, HEK293, Gal4-DAX1, luciferase luminescence | 0.99% of 340,000 active | HEK293 Gal4-DAX1 luciferase reporter | Nuclear receptor subfamily 0 group B member 1 (Homo sapiens), P51843 | inhibition, % at 6.75 µM;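 active = inhibition above the mean over all tested compounds plus 3 SD, cut at about 4.2% in these data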;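 also: 0% = DAX1-transfected cells with DMSO and 100% = empty-vector control cells with DMSO; inhibition shows as a rise in luminescence from relieved DAX1 repression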
# ssDAF12 agonist – S. stercoralis DAF-12 nuclear receptor activators, primary screen, cell-based, luminescence, HEK293, GRIP1 co-expression, lit1-tk-luc; Nuclear hormone receptor DAF-12 (Strongyloides stercoralis); HEK293 ssDAF-12/GRIP1 lit1-tk-luc reporter; % of 3 µM dafachronic acid response; activation, % at 6.8 µM; 1% of 370,000 active; AID 652126, 2013;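 active = activation above the mean over all tested compounds plus 3 SD, cut at about 0.9% in these data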;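 also: 0% = DMSO-only wells and 100% = 3 µM delta7-dafachronic acid wells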
# * marks the source's active call; other numbers are inactive results; . = no result shown. Most compounds without a hit are left out; they make up all but 4.8% or so of the library.
SMILES,hgDAF12 agonist,DAX1 inh-1,hcDAF-12 act,Rev-erbA mod,DAX1 inh-2,ssDAF12 agonist
Cc1ccccc1OCCCC(=O)NCc1ccco1,1,-1,-2,0,4.4*,-1
C=CCNc1nc(NCCNC(C)=O)c2sc(-c3ccccc3)cc2n1,-1,-1,-1,2,.,-2
CC(C)Oc1ccc(CCc2n[nH]c(=S)n2-c2ccccc2)cc1,1,-1,-2,2,4.3*,0
Clc1ccc2nc(-c3ccc(Cl)nc3)[nH]c2c1,12*,0,3,7,3,0
COc1ccc(N2C(=O)C3CCCN3C2c2ccccc2F)cc1 (stereo unspecified),1,1,2,-2,4.9*,-1
COC(=O)C1C(=O)c2c([nH]c(C(=O)OC3CCCC3)c2C)CC1C (stereo unspecified),9,3,6.0*,-6,2,0
CCN(CC)CCCNC(=O)CSc1nnc(-c2ccncc2)n1-c1ccc(OC)cc1,0,1,-2,-3,.,0
COCC(=O)N1CC[C@H]2[C@@H]1c1cc(-c3cccc(OC)c3)ccc1N(C)[C@H]2CO,-3,-1,-2,0,.,-2
Nc1nnc(SCc2cn3cc(Cl)ccc3n2)s1,12*,1,2,6,1,0
CCOC(=O)c1sc(NC(=O)CSc2nncn2C)nc1C,4,0,1,2,5.2*,-2
O=C(NC(=S)Nc1ccc2cn[nH]c2c1)c1ccccc1,12*,3.6*,4,-4,2,0
COc1cccc(C(=O)Nc2ccc(C)cc2)c1,9,4.0*,5,1,1,1.6*
COc1cccc(-c2cnc3cccnn23)c1,12*,2,-1,0,.,-1
Cc1ccc(NC(=O)Nc2cnccn2)cc1,8,4.3*,0,4,2,0
Nc1nc2ccc(Cl)cc2[nH]1,0,0,2,2,-1,0
CC(=O)N1CCc2c1cccc2S(=O)(=O)NC(CC(C)C)C(=O)Nc1ccc(Cl)c(Cl)c1 (stereo unspecified),-1,0,0,-4,.,-2
CCOC(=O)C1=CCN(S(=O)(=O)c2ccc(F)cc2)C1c1ccc(F)cc1 (stereo unspecified),-2,0,-2,-7,.,-1
Cc1cc(C)nc(SCC(=O)N2CCc3ccccc32)n1,4,4.3*,0,-1,1,0
Cc1ccc(S(=O)(=O)N(C)[C@H]2C[C@H]3c4[nH]c5cccc(-c6ccccc6)c5c4CCN3C(=O)[C@H]2[C@H](C)O)cc1,2,0,-1,2,.,-1
COc1cc(NC(=O)c2ccccc2)c(OC)cc1NC(=O)CSc1[nH]c(=O)cc(C)c1C#N,0,0,-1,-27,4.4*,-1
CC(C)CCNC(=O)C1CCN(c2cncnc2)CC1,4,0,1,-3,.,-1
CCOc1ccc(NC(=S)NC(=O)C2CCCC2)cc1,4,1,2,8,0,-1
COc1cc(OC)cc(C(=O)O/N=C(\N)c2cccc(C)c2)c1,1,0,-1,-6,1,-1
O=C(NNC1CC(=O)N(c2ccc(Cl)cc2)C1=O)c1ccccn1 (stereo unspecified),10,1,3,0,-1,0.9*
CCc1nnc(NC(=O)CCn2cnc3ccccc3c2=O)s1,-3,0,-2,-7,.,1.0*
SMILES,hgDAF12 agonist,DAX1 inh-1,hcDAF-12 act,Rev-erbA mod,DAX1 inh-2,ssDAF12 agonist
Cc1noc(C)c1COc1cccc(C(=O)Nc2ccc(Br)cc2F)c1,1,-3,-3,7,-2,-2
CN(C)c1ccc(C(=O)Nc2ccc(CN3CCS(=O)(=O)CC3)cc2)cc1,4,1,0,0,1,-2
Cc1cc(NS(=O)(=O)c2ccc(NC(=O)Cc3ccc(Cl)c(F)c3)cc2)no1,-1,-1,-3,-1,.,-2
Cc1nc(C(=O)NNC(=O)c2ccc(Cl)cc2)c(C(F)(F)F)o1,1,-1,0,6,0,-1
CCOc1ccc2nc(SCc3ccccc3C#N)sc2c1,11*,1,1,-4,3,-1
CC(NC(=O)c1ccc(C#N)cc1)C1CC2CCC1C2 (stereo unspecified),-1,0,-1,1,5.4*,-1
Cc1cccc(-c2nsc(SCC(=O)N3CCCC3)n2)c1,13*,3,2,.,2,0
CN(c1ccc(OCC(=O)NCCc2ccccc2)cc1)S(=O)(=O)c1ccc(Cl)cc1,3,4.2*,3,-2,0,0
Cc1cc(C(=O)COC(=O)CC2Sc3ccccc3NC2=O)c(C)n1-c1cccc(C(F)(F)F)c1 (stereo unspecified),2,0,4,9,0,1.2*
CCCCOCC1CN(CCCC)S(=O)(=O)c2c(cccc2Sc2ccc(OC)c(OC)c2)O1 (stereo unspecified),5,1,-2,-2,.,-1
Nc1c(C(=O)N2CCCCC2)sc2nc3c(cc12)CCCC3,12*,3,5,1,0,0
Cc1nc(N)nc(N)c1-c1ccc(Cl)c(Cl)c1,-11,-5,0,-4,-4,0
COc1ccc(C(c2c[nH]c3ccccc23)c2c[nH]c3ccccc23)cc1O,5,-1,5,2,3,2.8*
Cc1ccc(-c2cc(C(F)(F)F)n3nc(C(=O)Nc4ccon4)cc3n2)cc1C,1,0,-1,-3,0,-2
O=C(CSc1nnc(-c2cccs2)o1)N1CCCCC1,12*,3,2,6,1,0
O=C1NC(=S)S/C1=C\c1cc(Cl)ccc1Cl,3,3.7*,2,0,2,-1
CCCCCCCc1c(O)nc(SCC(=O)O)[nH]c1=O,-2,0,0,-1,5.1*,-2
COc1ccccc1OCc1cc(C(=O)N2CCN(C)C(c3ccccc3)C2)no1 (stereo unspecified),7,4.2*,2,0,2,0
C[C@H]1[C@@H](OC(=O)N2CCCC2)CC[C@@]23CCCN2C(=O)CCC[C@@H]13,-1,.,0,0,.,-2
OCCN1CCCC12CCC(c1ccccc1)CC2 (stereo unspecified),1,0,0,-1,.,-1
COc1ccc(-c2ccc3c(n2)CCCN3Cc2ccccc2C(F)(F)F)cc1,8,4.2*,2,0,.,-1
